Experimental findings from PubChem BioAssay AID1851 (National Center for Advancing Translational Sciences (NCATS), 2009) are described below.

About 5,700 (36%) of roughly 16,000 compounds were called active. Another 24% or so got no clear call; they are omitted. Some of the results follow. Values without a mark were called inactive. Calls follow the shape of the dose curve; as a rule, active = well fitted curve in the direction sought with a large enough effect; inconclusive = small, poorly fitted or top-dose-only effect, or effect the other way; inactive = no such curve, though single readings can be large or run the other way.
% is scaled to controls: 0 for no effect and ±100 for the full control effect.

Chain of Cytochrome P450 1A2 (Homo sapiens) (P05177 whole entry, looked up): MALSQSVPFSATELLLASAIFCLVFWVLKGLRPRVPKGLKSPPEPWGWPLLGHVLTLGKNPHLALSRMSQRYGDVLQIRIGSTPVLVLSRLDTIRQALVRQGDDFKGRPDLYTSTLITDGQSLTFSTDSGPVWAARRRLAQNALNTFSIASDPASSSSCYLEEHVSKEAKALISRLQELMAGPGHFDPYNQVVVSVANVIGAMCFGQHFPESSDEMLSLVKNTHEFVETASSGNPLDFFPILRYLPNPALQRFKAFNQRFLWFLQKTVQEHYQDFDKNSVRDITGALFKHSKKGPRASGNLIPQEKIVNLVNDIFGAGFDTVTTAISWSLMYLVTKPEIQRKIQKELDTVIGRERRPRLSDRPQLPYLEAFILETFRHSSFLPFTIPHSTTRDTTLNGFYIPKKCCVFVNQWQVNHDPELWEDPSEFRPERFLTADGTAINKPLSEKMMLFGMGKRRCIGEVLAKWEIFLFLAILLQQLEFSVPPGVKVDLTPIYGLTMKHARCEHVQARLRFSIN

This assay addresses Cytochrome P450 1A2 (Homo sapiens) (UniProt P05177). As to the kind of experiment: Cytochrome panel assay with activity outcomes. The conditions noted are these: recombinant CYP, pro-luciferin dealkylation, luminescence, p450-cyp1a2; series mostly up to 57.1 µM.
What is called AC50 is the concentration at which the activity in the assay is half-maximal. With `O=C1OC2CC3CC1CC(O)(C3)C2` (stereo not drawn), the AC50 entry is “inactive”.

`CC(=O)Nc1nonc1NC(=O)c1ccc(C(C)(C)C)cc1`: the AC50 was 1 µM (active).

`O=C(c1ccco1)N1CCC2(CC1)CCN(c1ccccc1)CC2`: the AC50 entry is “inactive”.

`CCC/C=C(\CCC)C(NP(=O)(c1ccccc1)c1ccccc1)c1ccc(C(F)(F)F)cc1` (stereo not drawn): the AC50 entry is “inactive”.

`CC(=O)N=c1sccn1CC(=O)c1ccc([N+](=O)[O-])cc1`: the half-maximal activity concentration (AC50) was 22.4 µM (active).

As to `COCCNc1ncnc2ccc(-c3ccc(C(=O)N(C)C)cc3)cc12`, the AC50 entry is “inactive”.

`CN(C)S(=O)(=O)c1cccc(NC(=O)COC(=O)c2ccc(Br)o2)c1`: the AC50 is 14.1 µM (active).

With `Cc1cccc(OCCn2c(-c3ccco3)nc3ccccc32)c1`, the concentration at half-maximal activity (AC50) is 1.58 µM (active).

Turning to `COc1ccc([N+](=O)[O-])cc1NCc1ccccc1C`, the AC50 is 2.82 µM (active).

`COc1ccc(CC(=O)NC(=S)Nc2ccc(S(=O)(=O)NC(C)(C)C)cc2)cc1`: the AC50 result was “inactive”.

On to `COc1ccc(OC)c(/C=N/NC(=O)c2csc3ccccc23)c1`, for which the AC50 is 3.16 µM (active).

In the case of `COc1ccccc1N1CCN(CCCCNC(=O)c2ccc(-c3ccc(C(C)=O)cc3)cc2)CC1`, the AC50 is 25.1 µM (active).

On to `O=C(O)C1CCCCC1C(=O)Nc1cc(Cl)ccc1Cl` (stereo not drawn), for which the AC50 entry was “inactive”.

In the case of `CCN1C(=O)[C@H]2[C@H]3[C@H](O)[C@H](O)C/C(=N/O[C@@H]4O[C@H](COC(C)=O)[C@@H](OC(C)=O)[C@H](OC(C)=O)[C@H]4OC(C)=O)[C@@H]3CC[C@@H]2C1=O`, the activity, negative = inhibition was -2.53% [at 11.4 µM].

In the case of `CCCCNC(=S)NNC(=O)CCn1nc(C)c(Br)c1C`, the AC50 is 14.1 µM (active).

Consider `CC(C)NCCCOc1ccc(Cl)cc1Br`, for which the AC50 was 0.631 µM (active).

Take `COC(=O)Cc1c(C)nc2nc(NCc3ccccc3OC)[nH]n2c1=O`: the AC50 result is “inactive”.

For `O=C(CCCCC(=O)Nc1c(I)cc(I)c(C(=O)O)c1I)Nc1c(I)cc(I)c(C(=O)O)c1I`, the AC50 entry is “inactive”.

For the compound `CC(=O)c1cc(C#N)c(Oc2ccc(F)cc2)nc1C`, the AC50 was 2.24 µM (active).

Regarding `CCCOc1ccc(C(=O)NNC(=S)NC(=O)CC)cc1`, the AC50 entry is “inactive”.

Take `CCOC(=O)N1CCC(NC(=O)CS(=O)(=O)Cc2nc(-c3cccc(OC)c3)oc2C)CC1`: the AC50 result was “inactive”.

`Cc1ccc(S(=O)(=O)n2ccc(-c3cccc(OCc4c(F)cccc4Cl)c3)n2)cc1`: the AC50 entry was “inactive”.

`CCCCn1nnnc1SCC(=O)N1CCCC1`: the AC50 entry is “inactive”.

In the case of `CC[C@@H](c1ccccc1)n1c(=O)n2n(c1=O)[C@H]1[C@H](O)[C@H]3O[C@@H]3/C(=N/OC/C=C(\C)CCC=C(C)C)[C@@H]1CC2`, the activity, negative = inhibition was -18.9% [at 11.4 µM].

As to `N[C@@H](CO)C(=O)O`, the AC50 entry is “inactive”.

As for `CCOC(=O)C1CCN(C(=O)C2CCN(S(=O)(=O)N3CCCC3)CC2)CC1`, the AC50 result was “inactive”.

Regarding `CN(C)C(=O)c1ccc(-c2nccc(NCc3cccs3)n2)cc1`, the concentration at half-maximal activity (AC50) is 15.8 µM (active).

`CC(C)CO/N=C1/[C@H]2O[C@@H]2[C@@H](O)[C@H]2[C@H]1CCn1c(=O)n(C)c(=O)n12`: the activity, negative = inhibition was 8.17% [at 11.4 µM].

On to `COc1ccc2oc(=O)c(NC(=O)C3CCCCC3)cc2c1`, for which the half-maximal activity concentration (AC50) is 2.51 µM (active).

Turning to `CC(C)CO/N=C1/C[C@@H](O)[C@@H](O)[C@@H]2[C@@H]3C(=O)N(C[C@@H]4CCCO4)C(=O)[C@H]3CC[C@@H]12`, the activity, negative = inhibition was -0.346% [at 11.4 µM].

As for `CC(C)OCCCN1C(=O)c2ccccc2C1C(=O)NC1CCCCC1` (stereo not drawn), the AC50 entry was “inactive”.

`C[C@@]1(O)CCOC(=O)C1`: the AC50 entry was “inactive”.

With `CCC/C=C(\CCC)C(NS(=O)(=O)CC12CCC(CC1=O)C2(C)C)c1ccc(C(=O)OC)cc1` (stereo not drawn), the AC50 result is “inactive”.

Regarding `CCOC(=O)N1CCN(C(=O)c2oc3ccc(S(=O)(=O)N4CCCCC4)cc3c2C)CC1`, the AC50 result is “inactive”.

For `COc1ccc2[nH]cc(CCNc3ncnc4ccc(-c5ccc6c(c5)OCO6)cc34)c2c1`, the half-maximal activity concentration (AC50) was 0.631 µM (active).

As for `CN1CCC(=C2c3ccccc3C=Cc3ccccc32)CC1`, the AC50 entry is “inactive”.

For `COc1cccc(NC(=S)N(CCc2nc3cc(C)c(C)cc3[nH]2)Cc2cccnc2)c1`, the AC50 was 14.1 µM (active).

For the compound `Cc1scc2c1N(C(=O)CN1CCN(C)CC1)c1ccccc1NC2=O`, the AC50 result is “inactive”.

In the case of `CCC1=C(C)CN(C(=O)NCCc2ccc(S(=O)(=O)NC(=O)NC3CCC(C)CC3)cc2)C1=O` (stereo not drawn), the AC50 result was “inactive”.

With `CCN(CC)CCCCCCCCOC(=O)c1cc(OC)c(OC)c(OC)c1`, the AC50 entry is “inactive”.

For `CCSc1nnc(NC(=O)Cc2ccc(OC)c(OC)c2)s1`, the AC50 result is “inactive”.

`O=C(C1CCN(S(=O)(=O)N2CCOCC2)CC1)N1CCN(Cc2ccccc2)CC1`: the AC50 result is “inactive”.

In the case of `COc1ccc(CNc2ncncc2-c2cccnc2)c(OC)c1`, the AC50 is 3.16 µM (active).

`CCCCCOc1ccc(NC(=O)C(=O)NCCC2=CCCCC2)cc1`: the AC50 entry is “inactive”.

`N#Cc1cccc(-c2cc(NCc3cccs3)ncn2)c1`: the AC50 was 0.794 µM (active).

On to `O=C(O)CCCSc1ccccc1`, for which the activity, negative = inhibition was -11.7% [at 11.4 µM].

With `COC(=O)N1CCC[C@@]2(CCN(c3ncccn3)C2)C1`, the AC50 entry is “inactive”.

Consider `Cc1cc2nc(C)n(CCCN)c2cc1C`, for which the AC50 is 12.6 µM (active).

For `COCCn1c(=O)c(-c2cccc(C#N)c2)nc2cnc(N3CCNCC3)nc21`, the concentration at half-maximal activity (AC50) was 10 µM (active).

For `C/C(=N/Nc1ccc2ccccc2n1)c1ccccc1O`, the AC50 was 1.58 µM (active).

In the case of `COc1ccc2[nH]c3c(NCCCN4CCCC4=O)ncnc3c2c1`, the AC50 was 11.2 µM (active).

On to `Cc1noc(C)c1C(=O)N1CCC2(CCN(Cc3cc(C(F)(F)F)cc(C(F)(F)F)c3)CC2)CC1`, for which the AC50 result was “inactive”.

For `O=C(Cn1nnc(-c2ccccc2)n1)OCc1ccccc1`, the AC50 is 1.78 µM (active).

Take `CNc1ncnc2ccc(-c3ccccc3OC)cc12`: the AC50 was 2.51 µM (active).

For the compound `COc1ccc(Nc2nnc(-c3ccc(N4CCOCC4)c([N+](=O)[O-])c3)c3ccccc23)cc1`, the AC50 result is “inactive”.

With `CCc1cccc(NC(=O)CN(C)S(=O)(=O)c2cnc[nH]2)c1`, the AC50 entry was “inactive”.

On to `O=c1c(-c2ccc(F)cc2)nc2cnc(N3CCOCC3)nc2n1C1CC1`, for which the AC50 result was “inactive”.

As to `O=S(=O)(C[C@H](O)C(Cl)(Cl)Cl)NNc1ccccc1`, the activity, negative = inhibition was 0.811% [at 2.29 µM].

`Brc1ccc(-c2nnc(-c3ccccc3)c(N3CCSCC3)n2)cc1`: the AC50 is 1.26 µM (active).

As to `CC(CC(=O)O)(CC(=O)O)c1ccccc1`, the activity, negative = inhibition was -0.666% [at 11.4 µM].

As to `O=c1c(-c2ccccc2)nc2cncnc2n1Cc1ccccc1Cl`, the half-maximal activity concentration (AC50) is 2 µM (active).

For the compound `CCNc1ncc2nc(-c3ccccc3)c(=O)n(C)c2n1`, the AC50 is 0.398 µM (active).

As for `CC(C)(C)C(=O)[C@H]([C@@H](c1ccccc1)N1CCOCC1)N1CCOCC1`, the activity, negative = inhibition is -6.91% [at 11.4 µM].

Take `C/C(=N\O)c1ccc2[nH]ccc2c1`: the AC50 is 4.47 µM (active).

Consider `COc1ccc(C(C(=O)NC2CCCCC2)N(C(=O)c2sc(C)nc2C)c2ccc(C(C)=O)cc2)cc1` (stereo not drawn), for which the AC50 result is “inactive”.

`O=C(O)CC[C@@H](C(=O)O)N1C(=O)c2ccccc2C1=O`: the AC50 entry is “inactive”.

`CN(C)c1ncc2nc(CCc3ccccc3)c(=O)n(CCC#N)c2n1`: the AC50 is 2 µM (active).

Turning to `COc1ccc(-n2c(C)nn(C)c2=O)cc1`, the AC50 result is “inactive”.

On to `COC(=O)[C@H](CCSC)NC(=O)C/C=C\[C@@H](C)[C@@H](CO)OC`, for which the activity, negative = inhibition is -1.07% [at 11.4 µM].

On to `O=C(O)CONC(=O)c1cc(OCC(F)(F)F)ccc1OCC(F)(F)F`, for which the AC50 result was “inactive”.

With `COC(=O)[C@@]1(Cc2ccc(OC)cc2)[C@H]2c3cc(C(=O)N4CCCC4)n(CCn4cc([N+](=O)[O-])nc4C)c3C[C@H]2CN1C(=O)c1ccccc1`, the AC50 entry is “inactive”.

Regarding `Cc1noc(C)c1-c1nccc(NC2CC2)n1`, the concentration at half-maximal activity (AC50) was 0.1 µM (active).

As to `Cc1cnc(CNc2ncncc2-c2ccccc2C(F)(F)F)cn1`, the AC50 result is “inactive”.

With `Cc1ccc(C)c(C(=N)c2ccccc2Cc2ccccc2)c1`, the activity, negative = inhibition was -6.82% [at 2.29 µM].

Take `FC(F)(F)c1ccccc1-c1nc(NCCN2CCOCC2)c2ccccc2n1`: the concentration at half-maximal activity (AC50) was 12.6 µM (active).

Take `CCn1cc(C(=O)O)c(=O)c2cnc(N3CCNCC3)nc21`: the AC50 entry is “inactive”.

For the compound `O=C(O)[C@@H]1[C@@H]2C[C@H]([C@@H](Br)[C@H]2N2C(=O)CCC2=O)[C@@H]1C(=O)O`, the activity, negative = inhibition was -15.8% [at 2.29 µM].

As to `O=S(=O)(c1cccc(-c2nnc(-c3ccc(Br)cc3)o2)c1)N1CCCCCC1`, the AC50 was 14.1 µM (active).

For `Cc1nc(Cl)c(C#N)cc1-c1ccccc1`, the half-maximal activity concentration (AC50) is 1 µM (active).

Consider `CN1CCN(CCCNC(=O)c2ccc(CSCc3cccc(Cl)c3)o2)CC1`, for which the AC50 entry was “inactive”.

`COc1cccc(-c2cc(NCc3cnc(C)cn3)ncn2)c1`: the concentration at half-maximal activity (AC50) was 5.01 µM (active).

With `COc1ccc(Oc2ncc3nc(-c4cn(C)c5ccccc45)c(=O)n(C)c3n2)cc1`, the AC50 result was “inactive”.

`CCOC(=O)CC(=O)CSc1nc(-c2cccnc2)cc(C)c1C#N`: the AC50 was 10 µM (active).

In the case of `N#CCSc1nc2cc(C(=O)N3CCCC3)ccc2c(=O)n1Cc1ccccc1`, the half-maximal activity concentration (AC50) was 15.8 µM (active).

Consider `COc1cccc(-c2nc(CS(=O)(=O)CC(=O)NCCCOC(C)C)c(C)o2)c1`, for which the AC50 entry was “inactive”.

`CCOC(=O)c1nc2sc(C)c(C)c2c(=O)[nH]1`: the AC50 was 14.1 µM (active).

For `C[C@@](N)(Cc1ccc(O)cc1)C(=O)O`, the AC50 result is “inactive”.

In the case of `CN(C(=O)CC(NC(=O)c1ccccc1)(c1ccccc1)c1ccccc1)c1ccccc1`, the AC50 entry is “inactive”.

Regarding `COC(=O)c1cc(NC(=O)N2c3ccccc3Sc3ccccc32)cc(C(=O)OC)c1`, the half-maximal activity concentration (AC50) was 3.16 µM (active).

`CCS(=O)(=O)N1CCCC(C(=O)NCCCOC(C)C)C1` (stereo not drawn): the AC50 entry is “inactive”.

As for `CC1CCc2c(C(=O)Nc3nccs3)csc2C1` (stereo not drawn), the AC50 was 1 µM (active).

As to `OCCSCc1ccccc1`, the activity, negative = inhibition is -13% [at 11.4 µM].

Consider `COc1ccccc1-c1ccc2ncnc(Nc3ccccc3)c2c1`, for which the half-maximal activity concentration (AC50) was 2.51 µM (active).
